Source: PubChem
Only some compounds are listed: those with a hit (about 7.4% of all), similar ones and a draw of the others.
SNCA viab count = reduces viability of HEK-293 SNCA reporter cells; Potency, µM (titrated, usually from 57.1 µM), most hits filed as cytotoxic; HEK-293-SNCA-luc viability, GF-AFC fluorescence, 24 h; AID 1671193; hit rate 0.12% among 150,000; note: nearly all actives have a fitted effect of over 30% in size
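Cytotoxicity counterscreen: after 24 h compound treatment of genome-edited SNCA-luciferase HEK-293 cells, live-cell protease substrate GF-AFC read by fluorescence after 30 min; activity scaled between DMSO (0%) and medium-only (-100%), curves Hill-fitted.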
3T3 cytotox = kills NIH 3T3 cells; NIH 3T3 viability, CellTiter-Glo ATP luminescence, 48-72 h; Potency, µM (top dose mostly 96.7 µM), usual class: inhibitors; hit rate 4.3% among 94,000; note: nearly all actives have a fitted effect of over 55% in size
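Cytotoxicity was measured by CellTiter-Glo ATP luminescence after 48 or 72 h compound exposure at 37 °C. Mouse NIH 3T3 fibroblasts were seeded at 400 cells/well and dosed by 23 nL pin transfer.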
NPR1 antag = human Npr1 receptor antagonism | P16066 | HEK293 hNpr1 GloSensor cGMP, ANP-stimulated luminescence | Potency, µM (doses to about 46.3 µM), most hits filed as inhibitors | hit rate 1.6% among 76,000 | AID 1347048; calls by dose curve; note: nearly all actives have a fitted effect of over 60% in size
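Compound pre-incubated 30 min at room temperature on GloSensor-loaded HEK293 cells stably carrying hNpr1 and the pGS-40F cGMP biosensor. Stimulation uses hNppA at 0.1 nM final; luminescence is taken at baseline and 20 min post-agonist.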
HEK293 tox = HEK 293 cell cytotoxicity | HEK 293 viability, ATP luminescence (CellTiter-Glo), 48-72 h | Potency, µM (doses to about 115 µM), hits mostly inhibitors | hit rate 6.6% among 94,000 | AID 1345083; note: nearly all actives have a fitted effect of over 60% in size
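HEK 293 cells at 250 cells/well were exposed to compounds by pintool transfer for 48 or 72 hr at 37 degree Celsius, 5% CO2. Viability was read as ATP-coupled luminescence with CellTiter-Glo after 10 min at room temperature.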
Luciferase inh = inhibitors of firefly (Photinus pyralis) luciferase. hit rate 2.5% among 76,000. P08659. Potency, µM (series often up to 115 µM), hits mostly inhibitors. purified P. pyralis luciferase, luminescence, biochemical; note: nearly all actives have a fitted effect of over 65% in size
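Biochemical qHTS: compound (6-point titration) added to 10uM D-luciferin plus 10uM ATP in Tris acetate pH 7.5 buffer with Mg, Tween-20 and BSA, then purified enzyme at 10nM; light output imaged.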
SNCA expr inhib = SNCA gene expression inhibition | HEK-293 SNCA-luciferase knock-in, luminescence, 24 h | Potency, µM (series often up to 57.2 µM), most hits filed as inhibitors | hit rate 0.17% among 140,000 | AID 1671194; note: nearly all actives have a fitted effect of over 45% in size
Each line names hits and unclear results; the compound was inactive in the other large screens. Unless noted, calls come from the whole dose curve; as a rule, active = well fitted curve in the direction sought with a large enough effect; inconclusive = small, poorly fitted or top-dose-only effect, or another doubt; inactive = no such curve, though single readings can be large; an effect the other way counts as inactive or inconclusive.

c1ccc(Nc2cc3c(cn2)CN(Cc2ccc4[nH]ccc4c2)CCN3)cc1	SNCA viab count inconclusive, 3T3 cytotox 28.2µM, HEK293 tox 39.8µM, Luciferase inh inconclusive
C=CCO[C@@H]1CCN2C(=O)c3cc(-c4ccc(F)cc4F)ccc3NC(=O)[C@H]12	HEK293 tox 112µM
CC1=C[C@@H](CNC(=O)c2cnccn2)[C@H](C(C)C)C[C@H]1Cc1nc2ccccc2[nH]1	3T3 cytotox inconclusive, NPR1 antag inconclusive, HEK293 tox inconclusive, SNCA expr inhib inconclusive
CCc1ccccc1S(=O)(=O)N1CCCC(Cn2c(C3CC3)nc3cccnc32)C1 (stereo not given)	3T3 cytotox inconclusive, HEK293 tox 40µM
CC(C)(C)C(Cn1ccnc1)NC(=O)c1cc(COc2ccc3c(c2)CCCC3)on1 (stereo not given)	3T3 cytotox 20µM, HEK293 tox 25µM, Luciferase inh inconclusive, SNCA expr inhib inconclusive
Cc1ccccc1C(=O)N1CCC(N2C(=O)CCC2C(=O)NC(C)C)CC1 (stereo not given)	none (no result: NPR1 antag, Luciferase inh)
CN(CCc1ccccn1)C(=O)c1cn(CCN2CCNCC2)nn1	none
Cc1cc(C)cc(-c2ccc(CN3CCCC3C(=O)N3CCCCC3)cc2)c1 (stereo not given)	3T3 cytotox inconclusive, HEK293 tox inconclusive (no result: NPR1 antag, Luciferase inh)
COc1ccccc1-c1cccc(C(=O)N2CCN(C(=O)c3ccc(Cl)cc3)CC2)c1	3T3 cytotox 31.6µM, HEK293 tox inconclusive, SNCA expr inhib inconclusive (no result: NPR1 antag, Luciferase inh)
COc1ccccc1CN[C@H]1Cc2ccc(cc2)Nc2cc(ccc2OC)C[C@H](C(=O)NCc2ccccc2)N(C)C1=O	3T3 cytotox inconclusive, HEK293 tox 40µM
O=C(NCCCN1CCCC1=O)c1ccc(-c2ccc(N3CCSCC3)nc2)cc1	SNCA viab count inconclusive, 3T3 cytotox inconclusive, NPR1 antag inconclusive, HEK293 tox inconclusive, Luciferase inh 40µM
O=C(c1ccc(Cl)cc1)N1CCC2(CC1)C(=O)NCN2Cc1ccc(Cl)cc1	none (no result: NPR1 antag, Luciferase inh)
Cc1ccc(-c2cn3c(n2)CO[C@@H](CNCc2ccc(-c4ccccn4)cc2)C3)cc1	3T3 cytotox 39.8µM, NPR1 antag inconclusive, HEK293 tox 35.5µM, Luciferase inh 35.5µM
CCN1C(=O)C2(CCN(S(=O)(=O)Cc3ccc(Cl)cc3)CC2)c2ccccc21	3T3 cytotox 25.1µM, HEK293 tox 35.5µM
O=C(NC1CC1)c1ccccc1OCC1CCCN(Cc2cccc3[nH]ccc23)C1 (stereo not given)	SNCA viab count inconclusive, HEK293 tox 35.5µM
CCc1ccc(CNC(=O)c2cnc3c(C)cccn3c2=O)cc1	none (no result: 3T3 cytotox, NPR1 antag, HEK293 tox, Luciferase inh)
Cc1cccc(OCC(=O)N2CCC(n3cc(-c4nc(-c5ccccc5)no4)nn3)C2)c1 (stereo not given)	SNCA viab count inconclusive, 3T3 cytotox 13µM, HEK293 tox 10µM, Luciferase inh inconclusive
CS(=O)(=O)N(Cc1cccnc1)C1CN(C(=O)c2[nH]nc3c2CCc2ccccc2-3)C1	HEK293 tox inconclusive
CC(=O)N1CCC(C(=O)N[C@H]2CCN3C(=O)N(c4ccc(OC(F)(F)F)cc4)C(=O)[C@@H]3C2)CC1	none
O=C(Cn1ncnn1)N1CCN(Cc2cnc[nH]2)CC(O)C1 (stereo not given)	none
Cc1ccc(C2(O)CCN(C(=O)c3cc4c(s3)CCCC4)CC2)nc1	none
CC1(COc2ccc3[nH]ccc3c2)COc2ccc(C(=O)NC3CC3)cc2N1 (stereo not given)	3T3 cytotox inconclusive, NPR1 antag inconclusive, HEK293 tox inconclusive
COc1ccc(F)cc1-c1cccc(C(=O)NCCNC(=O)c2ccccc2F)c1	3T3 cytotox inconclusive, HEK293 tox 39.8µM (no result: NPR1 antag, Luciferase inh)
Cc1cc(C)cc(NC(=O)C2CCN(C(=O)c3ncn4c3COC(c3ccc(F)cc3)C4)CC2)c1 (stereo not given)	Luciferase inh inconclusive
Cn1cnc2cc(C(=O)N3CCNCC(C(=O)O)C3)ccc21 (stereo not given)	none
Cc1noc(C)c1-c1cc2cc(CN(C)C)oc2c(Nc2ccncn2)n1	3T3 cytotox 45µM, HEK293 tox inconclusive
Cc1ccc2nc(C3CCN(CC4CCCC4)CC3)[nH]c(=O)c2c1	none
O=C(NCc1cccc(Cl)c1)C1CCN(c2nn3cc(-c4ccc(F)cc4)nc3s2)CC1	none (no result: 3T3 cytotox, NPR1 antag, HEK293 tox, Luciferase inh)
CCOC(=O)C(Cc1cccc(N2CCC(N(c3ccccc3)c3ccccc3)CC2)c1F)OC (stereo not given)	HEK293 tox inconclusive (no result: SNCA viab count, NPR1 antag, Luciferase inh, SNCA expr inhib)
COc1ccccc1N1CCN(CC[C@H]2CN(C(=O)c3ccccc3)CC[C@H]2CC(=O)O)CC1	none
Cc1cc(NC(=O)c2ccc3c(c2)N(C)C2CCCCN2C3=O)ccc1F (stereo not given)	3T3 cytotox inconclusive, HEK293 tox inconclusive, Luciferase inh 22µM
COc1ccc(NC(=O)c2ccc3c(c2)C2(CCN(C)C2)CN3CC2CC2)cc1 (stereo not given)	3T3 cytotox 25.1µM, HEK293 tox 50.1µM
O=C1NCc2ccccc2CC12CCN(Cc1cccc(C(F)(F)F)c1)C2 (stereo not given)	3T3 cytotox inconclusive, HEK293 tox 39.8µM (no result: NPR1 antag, Luciferase inh)
O=C1NC(=NC2CCCCC2)C2(CCCN(Cc3ccc(F)cc3)C2)N1c1cc(F)cc(F)c1 (stereo not given)	3T3 cytotox inconclusive, HEK293 tox inconclusive, SNCA expr inhib inconclusive (no result: NPR1 antag, Luciferase inh)
Cc1nnc2ccc(N3CCCN([S+](C)(=O)[O-])CC3)nn12	3T3 cytotox inconclusive (no result: SNCA viab count, NPR1 antag, Luciferase inh, SNCA expr inhib)
Cn1c(=O)cc(C(=O)NC2CCCc3c2[nH]c2ccc(Cl)cc32)c2ccccc21 (stereo not given)	3T3 cytotox inconclusive, HEK293 tox 32µM
CCc1cc2c(=O)c(-c3nc4ccccc4s3)coc2c(CN2CCCCC2)c1O	none (no result: 3T3 cytotox, NPR1 antag, HEK293 tox, Luciferase inh, SNCA expr inhib)
Cc1ccc(C)c(C(=O)NCCn2ccn3nc(-c4cc(C)ccc4C)cc3c2=O)c1	3T3 cytotox inconclusive, HEK293 tox 40µM, SNCA expr inhib inconclusive
Cc1ccc(C2Cn3nnc(C(=O)N4CCC(C(=O)Nc5cc(F)cc(F)c5)CC4)c3CO2)cc1 (stereo not given)	Luciferase inh 28µM
COCCN1CCCCCC(O)c2cc(C(=O)N3CCN(c4ccc(OC)cc4)CC3)ccc21 (stereo not given)	3T3 cytotox inconclusive, HEK293 tox inconclusive
Cc1nn2c(c1-c1ccccc1C(C)C)N(Cc1ccc3c(c1)CCO3)CCC2	SNCA viab count inconclusive, 3T3 cytotox 28.2µM, HEK293 tox 35.5µM, SNCA expr inhib inconclusive
COc1ccc(CN2CCC3(Cc4ccccc4CNC3=O)C2)cc1F (stereo not given)	none (no result: NPR1 antag, Luciferase inh)
Cc1noc(-c2ccn3c(CNC(=O)c4ccc(C)c(C)c4)nnc3c2)n1	none
O=C(NCc1cccs1)c1nc2sccn2c1-c1ccncc1	SNCA viab count inconclusive, 3T3 cytotox inconclusive, HEK293 tox 89µM (no result: NPR1 antag, Luciferase inh)
CC1=C[C@@H](CN(C)CCc2ccccn2)[C@H](C(C)C)C[C@H]1Cc1nnc(-c2ccccc2)o1	SNCA viab count inconclusive, 3T3 cytotox inconclusive, HEK293 tox inconclusive
